A selection: hits, their analogues and other compounds. The true share with any hit is near 21%.
Shiga toxin inh: blocks Shiga toxin action in Vero cells; inhibition, % at 38.7 µM; Vero cells, Shiga toxin protein synthesis inhibition reporter; actives 9.2% (n = 290,000); AID 2315; in the data active = inhibition mostly above about 28%, no sharp cut-off; inactive = mostly below about 43%; note: 0% is about no effect
CHX counter: affects cycloheximide protein synthesis inhibition readout, counter-screen. max response, %. cell reporter, cycloheximide protein synthesis inhibition counterscreen. AID 2314. actives 12% (n = 300,000); in the data active = max response mostly above about 13%, no sharp cut-off; inactive = mostly below about 14%; note: read at 38.3 µM for the half of the compounds with a filed dose; 0% is about no effect
AMA1 RON2 block: inhibitors of Plasmodium falciparum AMA1-RON2 interaction. AlphaScreen AMA1-biotinylated RON2 peptide binding. Potency, µM (highest dose often 58.2 µM), inactives show top-dose activity change, negative = inhibition, most hits filed as inhibitors. actives 0.2% (n = 360,000);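 note: potency is the fitted concentration of half-maximal effect; 0% = vehicle wells and -100% = peptide control; nearly all actives have a fitted effect of over 45% in size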
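AMA1 (3D7) with his tag at 25 nM final met compounds first, then biotinylated RON2 peptide at 25 nM; detection used donor plus acceptor beads, 10 µg/mL apiece, read by AlphaScreen after 30 min at room temperature.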
HCV inh: inhibitors of hepatitis C virus infection; Huh7.5.1 HCVcc-Cre infection, luciferase reporter, 44 h; Potency, µM (top dose mostly 41.8 µM), inactives show top-dose activity change, negative = inhibition, actives largely listed as inhibitors; actives 3.4% (n = 340,000); note: potency is the fitted concentration of half-maximal effect; % is set by controls: 0 for no effect and ±100 for the full control effect
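Antiviral activity was scored by luciferase reporter output from cells infected with HCVcc-Cre (~0.5 moi) in presence of compound, 44 h infection period, cells seeded 1,000/well 4 h prior.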
Pf growth 96h: P. falciparum growth inhibition at 96 hours; actives 6.9% (n = 320,000); AID 504834; Potency, µM (titrated, usually from 28.7 µM), without a hit: at the top dose activity change, negative = inhibition, usual class: inhibitors; P. falciparum luciferase reporter growth, 96 h; note: potency is the fitted concentration of half-maximal effect; % is set by controls: 0 for no effect and ±100 for the full control effect
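Delayed-death screen, second-generation endpoint: infected erythrocytes, 2% hematocrit, 0.05% parasitemia final; 96 hours at 37 C, 5% CO2; luciferase detection reagent; luminescence decrease equals reduced growth.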
Pf growth 48h: P. falciparum growth inhibition at 48 hours (one generation); P. falciparum luciferase growth in erythrocytes, 48 h; Potency, µM (titrated, usually from 28.7 µM), inactives show at the highest dose activity change, negative = inhibition, usual class: inhibitors; actives 5.9% (n = 310,000); AID 504832; note: potency is the fitted concentration of half-maximal effect; % is set by controls: 0 for no effect and ±100 for the full control effect
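Compounds are pin-transferred into medium, infected erythrocytes (2% hematocrit, 0.1% parasitemia final) are added, and plates sit one parasite generation at 37 C in 5% CO2. Detection reagent is then added and luminescence measured.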
Numbers without * were called inactive. Unless noted, calls come from the whole dose curve; as a rule, active = well fitted curve in the direction sought with a large enough effect; inconclusive = small, poorly fitted or top-dose-only effect, or another doubt; inactive = no such curve, though single readings can be large; an effect the other way counts as inactive or inconclusive.

CC[C@H]1C(Nc2ccccc2)C[C@@H]2CCN3C(=O)CC[C@H]1[C@H]23 (stereo partly specified) was read as AMA1 RON2 block -1% and HCV inh 30%.
Screening Cn1c(CN2CCCC2)nc2cc(NC(=O)COc3ccc([N+](=O)[O-])cc3)ccc21 returned Shiga toxin inh -8, CHX counter -4, AMA1 RON2 block 3%, HCV inh -24%, Pf growth 96h inconclusive and Pf growth 48h 13µM*.
`COCC(=O)Nc1ccc(C(C)C)cc1` gave Shiga toxin inh 110*, CHX counter 37*, AMA1 RON2 block -6%, HCV inh 2% and Pf growth 48h 114%.
COC(=O)c1ccc(C2C(C(=O)c3cc4ccccc4o3)=C(O)C(=O)N2c2cc(C)on2)cc1 (stereo unspecified) was read as Shiga toxin inh -1, CHX counter 10, AMA1 RON2 block -12%, HCV inh 20%, Pf growth 96h 7.4µM* and Pf growth 48h 9.3µM*.
For COc1ccccc1NC(C)=[N+](C)CCNS(=O)(=O)c1ccc(Cl)cc1 the results were Shiga toxin inh 25, CHX counter 1, AMA1 RON2 block -21%, HCV inh -19%, Pf growth 96h -11% and Pf growth 48h -4%.
`O=C(NCCCN1CCOCC1)c1cn(-c2ccccc2)nc1-c1ccc(Br)cc1` gave AMA1 RON2 block -18% and HCV inh 8%.
CCN(CC)C(=O)[C@H]1C[C@H](CC(=O)NCCN2CCOCC2)C(=O)N2CCc3c([nH]c4cc(CCC(=O)N(C)C)ccc34)[C@]12C was read as AMA1 RON2 block 15% and HCV inh 7%.
`Cc1cccc(-c2noc(CN(C)C(=O)COc3ccccc3)n2)c1` gave Shiga toxin inh 15, CHX counter 9, AMA1 RON2 block 15%, HCV inh -18%, Pf growth 96h 29% and Pf growth 48h 25%.
For CC1=CC2=NC(=O)C(c3ccccc3)C(=O)N2C=C1 (stereo unspecified) the results were AMA1 RON2 block -11% and HCV inh 6%.
`Nc1[nH]n(-c2ccccc2)c(=O)c1N=Nc1ccc2c(c1)OCCO2` gave Shiga toxin inh 59*, CHX counter 33*, AMA1 RON2 block -20%, HCV inh 4%, Pf growth 96h 388% and Pf growth 48h 300%.
Screening OCC1OCOC2C(CO)OCOC12 (stereo unspecified) returned AMA1 RON2 block -4% and HCV inh 17%.
CC1=C(C(=O)Nc2ccc(C)cc2)C(c2cccs2)NC(=S)N1 (stereo unspecified) was read as Shiga toxin inh 22, CHX counter 19*, AMA1 RON2 block 5%, HCV inh 22%, Pf growth 96h 52% and Pf growth 48h -3%.
Screening NC(=O)C1CCCN(Cc2ccc3ccccc3c2)C1 (stereo unspecified) returned Shiga toxin inh -16, CHX counter 1, AMA1 RON2 block 4%, HCV inh 6%, Pf growth 96h 2.6µM* and Pf growth 48h inconclusive.
Screening Cc1ccc(N(CC(=O)NC2CCCC2)C(=O)c2ccc(C)s2)cc1 returned Shiga toxin inh 14, CHX counter 3, AMA1 RON2 block 0%, HCV inh 11µM*, Pf growth 96h -4% and Pf growth 48h -20%.
Screening Cc1ccc(NC(=O)c2ccc([N+](=O)[O-])o2)cc1C returned Shiga toxin inh 108*, CHX counter 41*, AMA1 RON2 block 5%, HCV inh 13µM*, Pf growth 96h 36% and Pf growth 48h inconclusive.
Cc1cccc(-c2noc(CN(C)C(=O)c3ccco3)n2)c1 was read as Shiga toxin inh 154*, CHX counter 30*, AMA1 RON2 block inconclusive, HCV inh 8%, Pf growth 96h -4% and Pf growth 48h 36%.
`CC(=O)Nc1cccc(NC(=O)c2ccc(C(=O)Nc3cccc(NC(C)=O)c3)nc2)c1` gave Shiga toxin inh 2, CHX counter 10, AMA1 RON2 block -22%, HCV inh -8%, Pf growth 96h inconclusive and Pf growth 48h -4%.
For O=[N+]([O-])c1ccc2c(c1)C(N1CCN(CCO)CC1)Cc1ccc(F)cc1S2 (stereo unspecified) the results were AMA1 RON2 block -12%.
`Cc1nc2c(n1O)CCC/C2=N\O` gave Shiga toxin inh -12, CHX counter 0, AMA1 RON2 block -2%, HCV inh 4%, Pf growth 96h 39% and Pf growth 48h 16%.
CCCCCCC(=O)c1c(C)[nH]c(C(=O)OCC)c1C was read as Shiga toxin inh 81*, CHX counter 30*, AMA1 RON2 block -5%, HCV inh inconclusive, Pf growth 96h -15% and Pf growth 48h inconclusive.
Screening Cn1nc(OC(=O)Nc2ccc(Cl)cc2)cc1C(F)(F)F returned Shiga toxin inh 22, CHX counter 17*, HCV inh 7% and Pf growth 48h 27%.
Screening Cc1cc(/C(N)=N/OC(=O)c2ccccc2Cl)no1 returned Shiga toxin inh 38*, CHX counter 21*, AMA1 RON2 block 6%, HCV inh 17%, Pf growth 96h inactive and Pf growth 48h 199%.
Screening Cn1c(=O)[nH]c(=O)c2c1nc1n2CC(O)CN1c1ccccc1 (stereo unspecified) returned Shiga toxin inh -7, CHX counter -3, AMA1 RON2 block 1%, HCV inh 10% and Pf growth 96h 7%.
`CCC(C)(C)c1ccc(Oc2cccc(C(=O)O)c2)cc1` gave Shiga toxin inh 163*, CHX counter 39*, AMA1 RON2 block 0%, HCV inh 13%, Pf growth 96h 83% and Pf growth 48h 54%.
`CCOc1ccc(N/C(=N/c2nc(C)cc(C)n2)NC(C)=O)cc1` gave Shiga toxin inh 14, CHX counter 3, AMA1 RON2 block -18%, HCV inh 3%, Pf growth 96h 18% and Pf growth 48h inconclusive.
Screening CCOc1ccc(C(=O)N[C@H](C(=O)Nc2cccc(S(=O)(=O)N3CCCCC3)c2)C(C)C)cc1 returned Shiga toxin inh -8, CHX counter -3, AMA1 RON2 block 7%, HCV inh inconclusive, Pf growth 96h 10µM* and Pf growth 48h inconclusive.
For Cc1ccn2c(CNCCCn3cccn3)c(C(=O)N3CCCCCC3)nc2c1 the results were Shiga toxin inh 15, CHX counter -1, AMA1 RON2 block -10%, HCV inh 17%, Pf growth 96h 24% and Pf growth 48h 8%.
Screening C[C@H]1C=CC(=O)C[C@H]1c1c(F)cccc1Cl returned Shiga toxin inh 6 and CHX counter 7.
